According to PubChem BioAssay (Tox21):
Inconclusive results are not listed. A call without a number means that no potency is given here. The source made the active and inactive calls. Unless noted, calls follow the shape of the dose curve; as a rule, active = well fitted curve in the direction sought with a large enough effect in the repeat runs; inconclusive = weak or mixed curves; inactive = no such curve, though single readings can be large; an effect the other way counts as inactive or inconclusive.

Columns and labels:
[1] = qHTS RealTime-Glo MT Cell Viability Assay in HEK293 cells - 0 hour (AID 1224880); also: top concentration of the series differs between compounds; nearly all actives have a fitted effect of over 45% in size
Outline: (§1)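 Cells were seeded together with NanoLuc luciferase and a prosubstrate that viable cells reduce to a luciferase substrate. After a 5 h incubation at 37 C/5% CO2, compounds were added and luminescence was measured repeatedly during 40 h of treatment.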

[2] = A CellTox Green Cytotoxicity Assay to monitor cytotoxicity in HEK293 cells - 32 hour (AID 1224881); also: nearly all actives have a fitted effect of over 40% in size
Outline: (§2)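 Nonlytic real-time cytotoxicity: HEK293 + CellTox Green reagent plated, 5 h preincubation, pintool compound addition (23 nL in DMSO), 37 C for 40 h, fluorescence measured at successive time points.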

[3] = A CellTox Green Cytotoxicity Assay to monitor cytotoxicity in HepG2 cells - 0 hour (AID 1224882); also: nearly all actives have a fitted effect of over 35% in size
Outline: (§3)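 Read-out is fluorescence of a cyanine dye excluded from live cells that stains DNA of dead HepG2 cells, with signal proportional to cytotoxicity. Plates were read at 0, 8, 16, 24, 32 and 40 h after compound addition.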

[4] = A CellTox Green Cytotoxicity Assay to monitor cytotoxicity in HepG2 cells - 32 hour (AID 1224883); also: nearly all actives have a fitted effect of over 50% in size
Outline: as §3

[5] = A CellTox Green Cytotoxicity Assay to monitor cytotoxicity in HEK293 cells - 8 hour (AID 1224884); also: nearly all actives have a fitted effect of over 35% in size
Outline: as §2

[6] = qHTS RealTime-Glo MT Cell Viability Assay in HepG2 cells - 16 hour (AID 1224885); also: nearly all actives have a fitted effect of over 50% in size
Outline: (§4)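 Cell number in HepG2 cultures estimated from NanoLuc luminescence generated by metabolic reduction of a prosubstrate by living cells. The homogeneous, nonlytic format allowed repeated reads at 0, 8, 16, 24, 32 and 40 h of compound exposure.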

[7] = qHTS RealTime-Glo MT Cell Viability Assay in HEK293 cells - 24 hour (AID 1224886); also: top concentration of the series differs between compounds; nearly all actives have a fitted effect of over 50% in size
Outline: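 Homogeneous bioluminescent viability format in HEK293 cells (600 cells/well). Following 5 h at 37 C/5% CO2, 23 nL compound was pintooled; the signal was measured repeatedly during 40 h incubation.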

[8] = qHTS RealTime-Glo MT Cell Viability Assay in HEK293 cells - 8 hour (AID 1224887); also: top concentration of the series differs between compounds; nearly all actives have a fitted effect of over 50% in size
Outline: as §1

[9] = A CellTox Green Cytotoxicity Assay to monitor cytotoxicity in HEK293 cells - 16 hour (AID 1224888); also: nearly all actives have a fitted effect of over 35% in size
Outline: as §2

[10] = qHTS RealTime-Glo MT Cell Viability Assay in HepG2 cells - 0 hour (AID 1224889); also: nearly all actives have a fitted effect of over 50% in size
Outline: as §4

[11] = A CellTox Green Cytotoxicity Assay to monitor cytotoxicity in HepG2 cells - 8 hour (AID 1224890); also: nearly all actives have a fitted effect of over 45% in size
Outline: as §3

[12] = qHTS assay to identify small molecule antagonists of the estrogen receptor alpha (ER-alpha) signaling pathway using the BG1 cell line in the presence of 0.1 nM 17-beta-estradiol - cell viability counter screen (AID 1259241); also: nearly all actives have a fitted effect of over 40% in size
Outline: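 Viability in VM7Luc4E2 cells after 22 hr compound exposure under 0.1 nM 17beta-estradiol stimulation, by CellTiter-Fluor.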

[13] = qHTS assay to identify small molecule antagonists of the androgen receptor (AR) signaling pathway using the MDA cell line in the presence of 0.5 nM R1881 - cell viability counter screen (AID 1259242); also: nearly all actives have a fitted effect of over 45% in size
Outline: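 Counter screen for cytotoxicity run in the same wells as the AR antagonist reporter screen: MDA-kb2 cells were treated 16 hr with test compounds and 0.5 nM R1881, then live-cell protease activity was measured by fluorescence.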

[14] = target: Estrogen receptor (Homo sapiens) (UniProt P03372); experiment: qHTS assay to identify small molecule antagonists of the estrogen receptor alpha (ER-alpha) signaling pathway using the BG1 cell line in the presence of 0.1 nM 17-beta-estradiol (AID 1259244); also: nearly all actives have a fitted effect of over 50% in size
Sequence of Estrogen receptor (Homo sapiens) (P03372 whole entry, looked up): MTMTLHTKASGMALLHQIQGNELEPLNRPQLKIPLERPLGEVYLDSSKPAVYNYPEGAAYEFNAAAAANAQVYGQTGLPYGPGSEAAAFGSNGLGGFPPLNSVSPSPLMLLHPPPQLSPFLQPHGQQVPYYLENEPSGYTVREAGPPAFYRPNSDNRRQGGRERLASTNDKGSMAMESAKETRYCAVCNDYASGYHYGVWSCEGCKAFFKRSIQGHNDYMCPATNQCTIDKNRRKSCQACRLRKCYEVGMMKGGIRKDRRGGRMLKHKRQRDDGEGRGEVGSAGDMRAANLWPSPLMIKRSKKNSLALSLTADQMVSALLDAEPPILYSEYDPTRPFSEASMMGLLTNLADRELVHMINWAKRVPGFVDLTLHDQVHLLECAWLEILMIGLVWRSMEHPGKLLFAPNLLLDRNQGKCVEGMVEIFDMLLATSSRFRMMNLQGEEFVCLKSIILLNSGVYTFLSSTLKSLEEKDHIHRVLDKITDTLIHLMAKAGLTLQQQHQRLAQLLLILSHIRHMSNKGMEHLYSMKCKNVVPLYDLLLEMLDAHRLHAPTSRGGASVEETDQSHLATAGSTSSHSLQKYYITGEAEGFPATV
Outline: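 Cells: VM7Luc4E2, endogenous ER-alpha, 4x ERE-luc stable. Pre-culture 5 d, phenol red-free, charcoal-stripped FBS. Plated 24 h, compound + E2 0.1 nM final, 22 h 37C/5% CO2. Readout ONE-Glo luminescence.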

[15] = qHTS assay to identify small molecule HDAC inhibitors (AID 1259364); also: top concentration of the series differs between compounds; nearly all actives have a fitted effect of over 45% in size
Outline: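 Luminescence from a cell-permeant luminogenic class I/II HDAC substrate reports endogenous deacetylase activity in intact HCT-116 cells treated with compounds for 2 h.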

[16] = qHTS assay to identify small molecule HDAC inhibitors - cell viability counter screen (AID 1259365)
Outline: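 Cytotoxicity was gauged in wild-type HCT-116 cells after a brief 2hr treatment with DMSO-dissolved compounds at 37C and 5% CO2, using CellTiter-Glo luminescence developed for 30min at room temperature.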

[17] = qHTS assay to identify small molecule agonists of the sonic hedgehog signaling (Shh) pathway - cell viability counter screen (AID 1259366); also: nearly all actives have a fitted effect of over 50% in size
Outline: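 Stable Gli1-Luc NIH/3T3 clone, 2,000 cells/well. Compound exposure 24hr at 37C. Read-out: CellTiter-Fluor fluorescence.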

[18] = qHTS assay to identify small molecule antagonists of the sonic hedgehog signaling (Shh) pathway - cell viability counter screen (AID 1259367); also: nearly all actives have a fitted effect of over 55% in size
Outline: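 Cells: 3T3 Gli1-Luc, 2,000/well, 4 hr pre-incubation. Compounds in DMSO, then conditioned medium. Incubation 24 hr, 37C, 5% CO2. CellTiter-Fluor at 23 hr, 1 hr, fluorescence.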

[19] = target: Androgen receptor (Homo sapiens) (UniProt P10275); experiment: qHTS assay to identify small molecule antagonists of the androgen receptor (AR) signaling pathway using the MDA cell line in the presence of 0.5 nM R1881 (AID 1259243); also: nearly all actives have a fitted effect of over 50% in size; also: potency is read from the fitted curve at half-maximal effect
Sequence of Androgen receptor (Homo sapiens) (P10275 whole entry, looked up): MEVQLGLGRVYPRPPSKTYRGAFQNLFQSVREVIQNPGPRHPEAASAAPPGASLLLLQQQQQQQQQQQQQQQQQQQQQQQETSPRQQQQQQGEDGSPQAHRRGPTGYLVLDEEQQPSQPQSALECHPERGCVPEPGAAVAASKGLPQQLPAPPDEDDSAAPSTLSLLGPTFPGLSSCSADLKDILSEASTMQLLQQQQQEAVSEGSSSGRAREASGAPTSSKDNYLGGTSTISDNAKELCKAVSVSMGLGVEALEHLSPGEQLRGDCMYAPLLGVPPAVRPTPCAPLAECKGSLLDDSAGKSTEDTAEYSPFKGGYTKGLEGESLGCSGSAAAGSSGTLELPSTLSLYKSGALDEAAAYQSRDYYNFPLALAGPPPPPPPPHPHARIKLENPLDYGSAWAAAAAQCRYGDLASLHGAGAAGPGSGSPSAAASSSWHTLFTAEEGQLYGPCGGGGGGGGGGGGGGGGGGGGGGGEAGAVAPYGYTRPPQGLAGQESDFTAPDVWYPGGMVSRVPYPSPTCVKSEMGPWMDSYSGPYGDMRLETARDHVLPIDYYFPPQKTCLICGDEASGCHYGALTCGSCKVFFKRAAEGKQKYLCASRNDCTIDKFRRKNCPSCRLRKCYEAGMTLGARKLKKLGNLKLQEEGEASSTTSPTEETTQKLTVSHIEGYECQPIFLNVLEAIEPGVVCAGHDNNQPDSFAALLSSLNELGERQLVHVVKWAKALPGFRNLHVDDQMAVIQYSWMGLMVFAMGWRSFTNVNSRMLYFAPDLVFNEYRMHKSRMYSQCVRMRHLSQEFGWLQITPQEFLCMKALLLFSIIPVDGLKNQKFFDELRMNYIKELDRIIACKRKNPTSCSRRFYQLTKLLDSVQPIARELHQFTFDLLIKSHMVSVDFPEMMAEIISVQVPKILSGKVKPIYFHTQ
Outline: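 Luciferase luminescence is the read-out: compounds are tested for suppressing 0.5 nM R1881-driven MMTV reporter activity in MDA-kb2 cells after 16 hr at 37C.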

[20] = qHTS assay to identify small molecule phospholipidosis (PLD) inducers (AID 1259344; active = well fitted curve in the direction sought with a large enough effect; an effect the other way counts as inactive or inconclusive)
Outline: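 Phospholipidosis is scored by imaging LipidTOX-stained pits in HepG2 cells exposed to compound for 24 h at 37 C; pit counts and integrated intensities per well and per cell serve as outputs.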

Structure (SMILES): N#C/C(N)=C(/N)C#N
- Potency [1]: inactive
- Potency [2]: inactive
- Potency [3]: inactive
- Potency [4]: inactive
- Potency [5]: inactive
- Potency [6]: inactive
- Potency [7]: inactive
- Potency [8]: inactive
- Potency [9]: inactive
- Potency [10]: inactive
- Potency [11]: inactive
- Potency [12]: inactive
- Potency [13]: inactive
- Potency [14]: inactive
- Potency [15]: inactive
- Potency [16]: inactive
- Potency [17]: inactive
- Potency [18]: inactive

Structure (SMILES): CCOC(=O)COc1cc(-c2nn(C)c(OC(F)F)c2Cl)c(F)cc1Cl
- Potency [1]: inactive
- Potency [2]: inactive
- Potency [3]: inactive
- Potency [4]: inactive
- Potency [5]: inactive
- Potency [6]: inactive
- Potency [7]: inactive
- Potency [8]: inactive
- Potency [9]: inactive
- Potency [10]: inactive
- Potency [11]: inactive
- Potency [12]: inactive
- Potency [13]: inactive
- Potency [19]: inactive
- Potency [15]: inactive
- Potency [16]: inactive
- Potency [17]: inactive
- Potency [18]: inactive

Structure (SMILES): O=C(CBr)c1ccccc1
- Potency [1]: inactive
- Potency [2]: inactive
- Potency [3]: inactive
- Potency [4]: inactive
- Potency [5]: inactive
- Potency [6]: inactive
- Potency [7]: inactive
- Potency [8]: inactive
- Potency [9]: inactive
- Potency [10]: inactive
- Potency [11]: inactive
- Potency [12]: inactive
- Potency [13]: inactive
- Potency [14]: inactive
- Potency [15]: inactive
- Potency [16]: inactive
- Potency [17]: inactive

Structure (SMILES): CC(=O)[C@H]1CC[C@H]2[C@@H]3CC[C@H]4C[C@](C)(O)CC[C@]4(C)[C@H]3CC[C@]12C
- Potency [1]: inactive
- Potency [2]: inactive
- Potency [3]: inactive
- Potency [4]: inactive
- Potency [5]: inactive
- Potency [6]: inactive
- Potency [7]: inactive
- Potency [8]: inactive
- Potency [9]: inactive
- Potency [10]: inactive
- Potency [11]: inactive
- Potency [12]: inactive
- Potency [13]: inactive
- Potency [14]: inactive
- outcome [20]: inactive
- Potency [15]: inactive
- Potency [16]: inactive
- Potency [17]: inactive
- Potency [18]: inactive

Structure (SMILES): COc1cc(CC(C)N)cc2c1OCO2 (configuration not stated)
- Potency [1]: inactive
- Potency [2]: inactive
- Potency [3]: inactive
- Potency [4]: inactive
- Potency [5]: inactive
- Potency [6]: inactive
- Potency [7]: inactive
- Potency [8]: inactive
- Potency [9]: inactive
- Potency [10]: inactive
- Potency [11]: inactive
- Potency [12]: inactive
- Potency [13]: inactive
- Potency [14]: inactive
- outcome [20]: inactive
- Potency [15]: inactive
- Potency [16]: inactive
- Potency [17]: inactive
- Potency [18]: inactive

Structure (SMILES): CCCCCCCCCCOC(=O)c1ccccc1C(=O)OCCCCCCCCCC
- Potency [1]: inactive
- Potency [2]: inactive
- Potency [3]: inactive
- Potency [4]: inactive
- Potency [5]: inactive
- Potency [6]: inactive
- Potency [7]: inactive
- Potency [8]: inactive
- Potency [9]: inactive
- Potency [10]: inactive
- Potency [11]: inactive
- Potency [12]: inactive
- Potency [13]: inactive
- Potency [19]: inactive
- Potency [14]: inactive
- Potency [15]: inactive
- Potency [16]: inactive
- Potency [17]: inactive
- Potency [18]: inactive

Structure (SMILES): C=CCC1([C@H](C)CCC)C(=O)NC(=O)NC1=O
- Potency [1]: inactive
- Potency [2]: inactive
- Potency [3]: inactive
- Potency [4]: inactive
- Potency [5]: inactive
- Potency [6]: inactive
- Potency [7]: inactive
- Potency [8]: inactive
- Potency [9]: inactive
- Potency [10]: inactive
- Potency [11]: inactive
- Potency [12]: inactive
- Potency [13]: inactive
- Potency [14]: inactive
- outcome [20]: inactive
- Potency [15]: inactive
- Potency [16]: inactive
- Potency [17]: inactive
- Potency [18]: inactive

Structure (SMILES): COP(=S)(OC)Oc1cc(Cl)c(I)cc1Cl
- Potency [1]: inactive
- Potency [2]: inactive
- Potency [3]: inactive
- Potency [4]: inactive
- Potency [5]: inactive
- Potency [6]: inactive
- Potency [7]: inactive
- Potency [8]: inactive
- Potency [9]: inactive
- Potency [10]: inactive
- Potency [11]: inactive
- Potency [12]: inactive
- Potency [13]: inactive
- Potency [19]: 54.5 µM (active)
- Potency [15]: inactive
- Potency [16]: inactive
- Potency [17]: inactive

Structure (SMILES): Cn1cc[n+](C)c1 (tested in a mixture with another compound)
- Potency [1]: inactive
- Potency [2]: inactive
- Potency [3]: inactive
- Potency [4]: inactive
- Potency [5]: inactive
- Potency [6]: inactive
- Potency [7]: inactive
- Potency [8]: inactive
- Potency [9]: inactive
- Potency [10]: inactive
- Potency [11]: inactive
- Potency [12]: inactive
- Potency [13]: inactive
- Potency [14]: inactive
- Potency [15]: inactive
- Potency [16]: inactive
- Potency [17]: inactive
- Potency [18]: inactive

Structure (SMILES): Cc1cc(=O)[nH]o1
- Potency [1]: inactive
- Potency [2]: inactive
- Potency [3]: inactive
- Potency [4]: inactive
- Potency [5]: inactive
- Potency [6]: inactive
- Potency [7]: inactive
- Potency [8]: inactive
- Potency [9]: inactive
- Potency [10]: inactive
- Potency [11]: inactive
- Potency [12]: inactive
- Potency [13]: inactive
- Potency [19]: inactive
- Potency [14]: inactive
- Potency [15]: inactive
- Potency [16]: inactive
- Potency [17]: inactive
- Potency [18]: inactive

Structure (SMILES): COC(=O)C(Cl)C(=O)OC
- Potency [1]: inactive
- Potency [2]: inactive
- Potency [3]: inactive
- Potency [4]: inactive
- Potency [5]: inactive
- Potency [6]: inactive
- Potency [7]: inactive
- Potency [8]: inactive
- Potency [9]: inactive
- Potency [10]: inactive
- Potency [11]: inactive
- Potency [12]: inactive
- Potency [13]: inactive
- Potency [14]: inactive
- outcome [20]: inactive
- Potency [15]: inactive
- Potency [16]: inactive
- Potency [17]: inactive
- Potency [18]: inactive

Structure (SMILES): Cl/C=C\Cl
- Potency [1]: inactive
- Potency [2]: inactive
- Potency [3]: inactive
- Potency [4]: inactive
- Potency [5]: inactive
- Potency [6]: inactive
- Potency [7]: inactive
- Potency [8]: inactive
- Potency [9]: inactive
- Potency [10]: inactive
- Potency [11]: inactive
- Potency [12]: inactive
- Potency [13]: inactive
- Potency [14]: inactive
- Potency [15]: inactive
- Potency [16]: inactive
- Potency [17]: inactive
- Potency [18]: inactive

Structure (SMILES): CC(=O)NC1CCSC1=O (configuration not stated)
- Potency [1]: inactive
- Potency [2]: inactive
- Potency [3]: inactive
- Potency [4]: inactive
- Potency [5]: inactive
- Potency [6]: inactive
- Potency [7]: inactive
- Potency [8]: inactive
- Potency [9]: inactive
- Potency [10]: inactive
- Potency [11]: inactive
- Potency [12]: inactive
- Potency [13]: inactive
- Potency [19]: inactive
- Potency [14]: inactive
- outcome [20]: inactive
- Potency [16]: inactive
- Potency [17]: inactive
- Potency [18]: inactive

Structure (SMILES): c1ccoc1
- Potency [1]: inactive
- Potency [2]: inactive
- Potency [3]: inactive
- Potency [4]: inactive
- Potency [5]: inactive
- Potency [6]: inactive
- Potency [7]: inactive
- Potency [8]: inactive
- Potency [9]: inactive
- Potency [10]: inactive
- Potency [11]: inactive
- Potency [12]: inactive
- Potency [13]: inactive
- Potency [14]: inactive
- Potency [15]: inactive
- Potency [16]: inactive
- Potency [17]: inactive
- Potency [18]: inactive
